The values below come from PubChem BioAssay (NCI).

Compounds without any hit were thinned out: in the full panel of roughly 83,000, 20% have a hit.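 How to read the values: 0–100, growth inhibition (40 = 60% inhibited); 0, no net growth; -100 to 0, cell death (-40 = 40% of starting cells died; -100 = all dead).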 A number with no mark means an inactive call. Activity calls are given as the source filed them.

The subject of this experiment is KM12 colon. Briefly: NCI-60 one-dose screen, 48 h (100 = growth as untreated, 0 = no growth, -100 = all killed). The following applies: 10 µM. How it is done: Growth inhibition of the KM12 human tumor cell line is measured as a screen for anti-cancer activity. Cells are grown in 96 well plates and exposed to the test compound for 48 hours. Compounds are tested at a single concentration, which is 10^-5 M for most compounds. The reported endpoint is percent growth (GI% or GIPRCNT), where numbers from 0 - 100% represent growth inhibition, and numbers from -100% - 0 represent cell death. For example, a value of 40 represents 60% growth inhibition. A value of 0 means no net growth occurred over the course of the experiment. A value of -40 indicates 40% of cells at the beginning of the experiment died by the end of the experiment. A value of -100 means all cells are dead at the end of the experiment.
NCI-60 Human Tumor Cell Lines Screen was performed using the standard one-dose NCI protocol, which is described in more detail at https://dtp.cancer.gov/discovery_development/nci-60/default.htm.
Compounds with GIPRCNT values below 10 were considered active. Activity score was based on GIPRCNT using the following formula: […]
Score is 0 for GIPRCNT values of 100 or above, 50 for GIPRCNT values of 0, and 100 for GIPRCNT values of -100.
For the compound `CN(C)CCCn1c(=O)c2ccccc2c2cnc3[nH]ccc3c21`, the growth is 9.58% (active).

Regarding `COc1ccc2c(c1)C(=O)c1c-2c(OCCN(C)C)nc2cc(OC)c(OC)cc12`, the growth was 54.1%.

As to `COc1cc2nc(Nc3cccc(NC(C)=O)c3)nc(N)c2cc1OC`, the growth was 89.5%.

In the case of `N#CSCC1CC(O)(c2ccccc2)CC(c2ccc(Cl)cc2)O1` (stereo not given), the growth is 22.3%.

Turning to `CC(=O)c1cc(Br)ccc1O`, the growth was 102%.

As to `Clc1cccc(-c2nc(-c3cccs3)no2)c1`, the growth is 92.4%.

For `CC(=O)C1CCC2C3CC(F)C4=CC(=O)CCC4(C)C3C(O)CC12C` (stereo not given), the growth is 111%.

On to `C(CCCC1=NCCO1)CCCC1=NCCO1`, for which the growth was 103%.

Take `Nc1ccccc1NC(=O)CCCCC(=O)Nc1ccc2c(c1)/C(=C/c1ccc[nH]1)C(=O)N2`: the growth was 15.9%.

For the compound `CCN(CC)CCOc1nc2ccccc2c2c1-c1ccc(OC)cc1C2=O`, the growth is -45.2% (active).

As for `CSCCCNC(=O)c1ccc2c(c1)/C(=C/c1[nH]c(C)cc1C)C(=O)N2`, the growth is 17.1%.

`O=C(Nc1cccc(-n2cc(-c3ccncc3)c(-c3cc(O)cc(Cl)c3)n2)c1)c1ccc(N2CCOCC2)c(C(F)(F)F)c1`: the growth is 9.89% (active).

Regarding `COc1ccc2c(c1)O/C(=C\c1ccc([N+](=O)[O-])s1)C2=O`, the growth was 5.98% (active).

As to `COc1cc2cc3c(nc2cc1OC)CCN3Cc1ccc(NC(=O)c2ccc(Cl)c(C(F)(F)F)c2)cc1`, the growth is 109%.

Turning to `CCN(CC)CCC(CNc1c(C)cnc2cc(Cl)ccc12)c1ccc(Cl)c(Cl)c1` (stereo not given), the growth is 71.3%.

With `c1ccc2c(c1)oc1c3c(ccc12)NCCC3`, the growth was 101%.

For the compound `O=C(Nc1ccncc1)C(=O)c1cn(S(=O)(=O)c2cccc3ccccc23)c2ccccc12`, the growth was 55%.

Consider `CC(=O)OCc1cc(-c2nc3ccccc3[nH]c2=O)nn1-c1ccc(Cl)cc1`, for which the growth is 108%.

As to `CN(C)C(=S)N/N=C\C=N/NC(=S)N(C)C`, the growth was 81.5%.

For the compound `COc1cc(/C=C\c2cc(OC)c(OC)c(OC)c2)cc(NS(=O)(=O)c2ccc(Cl)cc2)c1OC`, the growth was 25.1%.

Regarding `O=C(Nc1cccc(-n2cc(-c3ccncc3)c(-c3ccc(O)c(Cl)c3)n2)c1)c1cc(C(F)(F)F)cc(C(F)(F)F)c1`, the growth is 27.1%.

For the compound `COC(=O)c1ccc(=O)oc1`, the growth was 104%.

As to `COc1ccc(-c2cc(/C=C3\C(=O)Nc4ccc(Cl)cc43)[nH]n2)cc1OC`, the growth was 29.3%.

On to `Fc1cc(C(F)(F)F)ccc1-c1cncnc1NC1CCCCCC1`, for which the growth was 107%.

With `Cc1ccc(NC(=O)CSc2nc3ccccc3c(=O)n2CCc2ccccc2)c(C(=O)O)c1`, the growth was 110%.

With `CCCCCCCCCCCCCCCCCCOCC(COCCOCC[N+]1(CCCCCC(=O)[O-])CCCC1)Oc1ncccn1` (stereo not given), the growth was 15.2%.

As to `O=C(Nc1ccc(CN2CCc3nc4cc(O)c(O)cc4cc32)cc1)c1ccc(Cl)c(Cl)c1`, the growth was 99.9%.

As for `O=C1OCC2=C1C(c1cccc(Cl)c1)c1cc3c(cc1N2CCO)CCC3` (stereo not given), the growth is -47.4% (active).

Consider `COc1ccc(C2CC(c3ccc(N(C)C)cc3)=NN2c2ccc(S(N)(=O)=O)cc2)cc1` (stereo not given), for which the growth was 29.1%.

On to `COc1cc(CNCCCCCCN2C(=O)c3cccc4cccc(c34)C2=O)ccc1O`, for which the growth is 72.3%.

Regarding `CNc1ccc(CSc2ccc(C)cc2)cc1`, the growth is 62.4%.

Consider `N=c1c2c(-c3ccccc3)c(-c3ccccc3)n(Cc3ccccc3)c2ncn1CCCO`, for which the growth was 29.9%.

Take `CC1CN(Cc2ccccc2)C(=O)NC1=O` (stereo not given): the growth is 113%.

With `COc1cc([C@@H]2c3cc4c(cc3C(Br)[C@H]3COC(=O)[C@H]23)OCO4)cc(OC)c1OC` (stereo not given in full), the growth was -81.3% (active).

For `COc1cc(C(=O)/C=C/c2cc(-c3cc(OC)c(OC)c(OC)c3)n[nH]2)cc(OC)c1OC`, the growth was -77.7% (active).

Take `Cc1cc2ccccc2nc1-c1ccccc1F`: the growth is 110%.

For `COc1cc2c(cc1OCCCCCCN1CCN(CC(=O)Nc3ccc(Cl)cc3C(=O)c3ccccc3Cl)CC1)N=CC1CCCN1C2=O` (stereo not given), the growth is -75.9% (active).

As to `COc1ccc(OC)c(/C=C/c2nnc(Nc3ccc(Cl)cc3)o2)c1`, the growth was 86.5%.

As for `Nc1ccn(C2CC(O)C(CO)O2)c(=O)n1` (stereo not given), the growth was 110%.

As to `O=C(/C(=C/c1ccccc1)CN1CCCCC1)c1ccccc1`, the growth is -75.8% (active).
